Only some compounds are listed: those with a hit (about 3.9% of all), similar ones and a draw of the others.
Vc quorum ag = induces V. cholerae light production without autoinducers; V. cholerae BH1578 lux reporter, luminescence, 6 h; actives 0.16% (n = 350,000); activation, % at 18.7 µM; AID 588436; in the data active means activation mostly above about 9.7%, no sharp cut-off; inconclusive means no clear call, values can overlap the other calls; inactive means mostly below about 3.7%
BoNT A protease = BoNT A light chain protease inhibition. multiplex microsphere protease substrate cleavage, flow cytometry. inhibition, % at 10 µM. actives 0.17% (n = 360,000); further: plate controls were buffer without enzyme for full effect and enzyme alone for no effect
Anthrax LF prot = anthrax lethal factor protease inhibition | inhibition, % at 10 µM | actives 0.12% (n = 360,000) | P15917 | multiplex microsphere protease cleavage assay, LF; further: plate controls were buffer without enzyme for full effect and enzyme alone for no effect
BoNT F protease = BoNT F light chain protease inhibition; inhibition, % at 10 µM; actives 0.22% (n = 360,000); Multiplex microsphere protease cleavage assay, flow cytometry; in the data active means inhibition above about 35%, passing the limit was not always enough; inconclusive means no clear call, values can overlap the other calls; further: plate controls were buffer without enzyme for full effect and enzyme alone for no effect
Bead autofluor = flagged as autofluorescent in microsphere protease counterscreen. fluorescence intensity (no concentration beside the values). compound autofluorescence counterscreen, microsphere flow cytometry; hits give high values. actives 3.1% (n = 360,000); in the data active means fluorescence intensity above about 16000; inconclusive means no clear call, values can overlap the other calls
MazEF act = MazEF (E. coli) toxin RNase activation; FAM/BHQ RNA-DNA oligo cleavage fluorescence, 5 h; activation, % at 20 µM; actives 0.32% (n = 350,000); AID 504720; in the data active means activation above about 50%
Target sequence (P0AE70 whole entry, looked up): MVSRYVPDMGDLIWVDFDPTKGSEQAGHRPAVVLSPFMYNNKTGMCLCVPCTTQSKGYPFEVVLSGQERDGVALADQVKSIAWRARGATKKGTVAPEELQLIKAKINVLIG
The depositor's hits bear a star; i = inactive; u = inconclusive; x = not tested or not shown. Unless noted, no stated cut-off is given here; in the data, active means inhibition above about 30%; inconclusive means no clear call, values can overlap the other calls; inactive means below that.

SMILES | Vc quorum ag | BoNT A protease | Anthrax LF prot | BoNT F protease | Bead autofluor | MazEF act
COc1ccc(NC(=O)CN(C)C(=O)c2cccc(S(=O)(=O)Nc3ccc(F)cc3)c2)cc1 | 0.6 | -0.9 | 2.7 | -1.3 | 6766 | 2.6
N#Cc1nc(COc2ccc(F)cc2)oc1NCCN1CCOCC1 | i | -0.1 | -2.6 | 4.4 | 4219 | 3.0
Cc1ccc(C(=O)NC(=S)N2CC(C)OC(C)C2)cc1[N+](=O)[O-] (centres undefined) | i | -0.8 | -1.7 | -1.1 | 23557* | 7.5
C(=N\Nc1nc(N2CCOCC2)nc(N2CCOCC2)n1)/c1cccnc1 | -3.2 | 0.5 | 2.4 | -0.1 | 22356* | -1.5
Cc1oc(-c2ccc(Cl)cc2)nc1CN1CCC(C(=O)NCCCN2CCCC(C)C2)CC1 (centres undefined) | i | 0.0 | 4.8 | -7.9 | 6580 | 4.3
O=C1c2cccnc2C(=O)N1C1CCCCC1 | -0.2 | 2.3 | -1.4 | 1.7 | 21393* | 3.1
O=c1[nH]n(-c2ccc(Cl)cc2)c(=O)c(Cl)c1Cl | i | u | -0.5 | -2.6 | 21602* | 1.6
COCCNC(=O)C1CCCN(Cc2ccccc2-c2ccccc2)CC1 (centres undefined) | i | 0.1 | 1.8 | -0.3 | 3793 | x
Cc1ccc(C)c(NC(=O)CSc2nnc(C)c(=O)n2N)c1 | -0.1 | -1.1 | -0.7 | 2.2 | 2733 | 3.2
c1ccc2sc(-n3cc(C4CCCCC4)nn3)nc2c1 | x | -0.4 | 3.9 | 8.8 | 5956 | x
CC(C)(C)C(=O)/C(=C/c1ccncc1)n1cncn1 | -0.5 | -0.2 | -2.2 | -0.5 | 2257 | 3.3
COc1cc(/C=C/C(=O)c2ccc(Cl)s2)cc(OC)c1O | i | u | 6.1 | -3.3 | 21357* | -6.4
N#CC1=C(SCc2ccccc2)NC(=O)CC1c1ccco1 (centres undefined) | -6.2 | -0.1 | -4.8 | -2.2 | 20548* | 0.0
COc1cc(NC(=O)CSc2nc(=O)n(CCN3CCOCC3)c3c2CCCC3)cc(OC)c1 | i | 3.7 | -0.4 | u | 4599 | 8.5
CCOC(=O)c1sc(NC(=O)CSc2nc3c(cc2C#N)CCCCCC3)c(C#N)c1C | -0.2 | u | -0.6 | -9.1 | 17520* | 35.4
CCN(CC(=O)Nc1c(F)cccc1F)C(=O)c1ccc2ncsc2c1 | i | -181.0 | -42.5 | -310.8 | 49356* | 6.9
Cc1ccc(NC(=O)N(Cc2cccnc2)Cc2ccco2)cc1C | -0.2 | -3.2 | -6.6 | -4.1 | 23168* | 0.3
O=C(C1COc2ccccc2O1)N1CCCC1 (centres undefined) | -1.4 | u | -1.0 | -3.8 | 20678* | 2.5
O=C(Cc1ccccc1)N1CCCC(c2nc(-c3ccc(S(=O)(=O)N4CCCC4)cc3)no2)C1 (centres undefined) | -1.7 | -1.5 | -5.0 | 3.8 | 10698 | 0.8
CCC(C)(C)n1nnnc1C(C(C)C)N(Cc1cccnc1)Cc1ccco1 (centres undefined) | i | -0.3 | -7.5 | -0.1 | 3446 | -7.3
CCOC(=O)C1=C(C)N(C)C(=S)NC1c1ccc(Cl)cc1Cl (centres undefined) | -0.2 | -0.1 | -1.7 | -7.1 | 2308 | -8.8
CN(CC(=O)Nc1ccccc1C(=O)N1CCCC1)S(=O)(=O)c1ccc(Cl)cc1 | -0.2 | -0.7 | 1.2 | -0.7 | 24313* | -3.2
CCN(CC)c1ccc(-c2c(C#N)c(N)nc(OC)c2C#N)cc1 | i | 0.3 | -3.6 | 2.4 | 4464 | 75.4*
CC1(C(=O)NC2CCN(Cc3ccccc3)CC2)CCN1Cc1ccc2ccccc2c1 (centres undefined) | -0.6 | -0.5 | -5.8 | -6.2 | 3163 | x
CCOC(=O)Cc1csc(NC(=O)CSc2nnc(-c3ccc(NS(=O)(=O)CC)cc3)o2)n1 | -3.2 | 2.1 | 2.7 | 2.6 | 21681* | -3.7
SMILES | Vc quorum ag | BoNT A protease | Anthrax LF prot | BoNT F protease | Bead autofluor | MazEF act
CCN(CC)S(=O)(=O)c1csc(C(=O)OCC(=O)c2ccccc2)c1 | i | -1.9 | -4.4 | -1.2 | 17304* | -1.2
CCCc1cc(=O)[nH]c(SCC(=O)N2CC3(C)CC2CC(C)(C)C3)n1 (centres undefined) | -0.5 | -2.3 | 3.3 | -16.7 | 5021 | 0.5
O=C(OCC#CCSc1nnc(-c2ccccc2)o1)c1cccs1 | -0.2 | -1.8 | -3.1 | -3.3 | 17034* | -7.1
Nc1c(-c2ccccc2)n[nH]c1-c1ccccc1 | i | u | -2.3 | -4.8 | 23500* | 5.5
CCN(CC)CCCNC(=O)c1cc(-c2ccccc2)c(N2CCCCC2)s1 | i | 0.8 | 4.9 | -14.4 | 3689 | 34.8
CCCc1nc2c3ccccc3ccn2c1Cc1ccc(OC)cc1C | x | u | u | u | 7044 | x
CCCNC(=O)c1c(N)n(-c2cccc(OC)c2)c2nc3ccccc3nc12 | i | u | 7.6 | 8.0 | 20561* | 3.8
OC(CN1CCCCC1)c1ccc2c3c(cccc13)CC2 (centres undefined) | i | 0.3 | -4.5 | -1.7 | 4001 | 14.8
COc1ccccc1N1CCN(Cc2cccc(OC)c2O)CC1 | 0.6 | 7.1 | -6.4 | 7.8 | 21009* | 1.2
CCOC(=O)c1ccccc1NC(=O)c1ccc(Cl)c(S(=O)(=O)N2CCOCC2)c1 | 1.3 | u | -8.8 | 0.7 | 21650* | -7.9
CCCNC(=O)c1cc(-c2ccc(OC)cc2)on1 | 0.3 | -0.2 | -2.4 | 1.4 | 16440* | -6.2
CCOC(=O)c1cnc2c(cnn2C)c1NCCC(O)C(F)(F)F (centres undefined) | i | 3.3 | -1.9 | 4.2 | 21233* | 0.4
COc1ccc(OCC(=O)Nc2cccc(-c3nc4ccccc4[nH]3)c2)cc1 | i | u | -2.6 | -2.6 | 24148* | -3.2
COc1ccc(NS(=O)(=O)c2ccc(SC)cc2)c(OC)c1 | -0.4 | 6.0 | 0.6 | 1.7 | 21230* | 2.3
Cc1ccc(S(=O)(=O)N2CCC(C(=O)N3CCC[C@H]3C(=O)NC3CCS(=O)(=O)C3)CC2)cc1 (some centres undefined) | -2.3 | u | -4.2 | -1.0 | 23712* | 5.4
CN1C(=O)S/C(=C\c2ccccc2OCc2ccc(C(=O)O)cc2)C1=O | -0.8 | 0.4 | 0.8 | 3.2 | 2193 | 10.5
COc1ccccc1CN1C(=O)CN(C2CCCCCC2)C(=O)C1c1ccc(F)cc1 (centres undefined) | -0.4 | 0.7 | -1.1 | 5.1 | 10613 | 3.1
CCc1nnc(NC(=O)C2CCCCC2)s1 | i | 1.7 | -7.2 | 2.9 | 22291* | 0.8
Fc1ccc(-c2nnc(Cc3nnc(-c4ccc(F)cc4)o3)o2)cc1 | -0.2 | 1.9 | 0.5 | 2.9 | 22771* | 11.6
CCOC(=O)c1cc(-c2ccccc2)sc1NC(=O)C(C)OC(=O)c1cccnc1Cl (centres undefined) | -3.6 | -0.3 | -0.5 | -4.5 | 2618 | -4.0
COc1ccc(CCNC(=O)CC2Nc3cc(C)c(C)cc3NC2=O)cc1OC (centres undefined) | -0.4 | 1.1 | -3.5 | 9.0 | 9323 | 7.1
N#Cc1nc(COc2ccccc2Cl)oc1NCc1ccc(F)cc1 | -0.1 | -5.5 | -6.1 | -8.1 | 22901* | -19.5
Cc1ccc(S(=O)(=O)N(C)Cc2cc3ccccc3[nH]c2=O)cc1 | i | 0.4 | -9.2 | -1.9 | 22031* | 1.7
CCCc1cc(=O)[nH]c(SCC(=O)Nc2cc(S(=O)(=O)N3CCCCC3)ccc2Cl)n1 | i | -0.3 | -5.8 | -1.6 | 3655 | -1.7

Source: PubChem (several laboratories)
